# Test results from PubChem BioAssay (NCI).
# This is part of a sample that, as a whole, favours compounds with a hit. Of some 83,000 tested, about 20% had one in any assay.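 Activity criterion: percent growth below 10, measured after cells in 96-well plates were exposed to a single compound concentration for 48 hours.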 Values without a mark were called inactive. Active and inactive are the calls of the source.
# Tests used:
# Test in all cases: NCI-60 one-dose screen, 48 h (100 = growth as untreated, 0 = no growth, -100 = all killed)
# Details in all cases: 10 µM unless noted
# NCI-H23 lung = tested on: NCI-H23 lung
# NCI-H226 lung = tested on: NCI-H226 lung
# HOP-62 NSCLC = tested on: HOP-62 NSCLC
# NCI-H460 lung = tested on: NCI-H460 lung
# HOP-92 NSCLC = tested on: HOP-92 NSCLC
# NCI-H522 lung = tested on: NCI-H522 lung
# A549/ATCC NSCLC = tested on: A549/ATCC NSCLC
# 786-0 renal = tested on: 786-0 renal
# COLO 205 colon = tested on: COLO 205 colon
SMILES,growth (NCI-H23 lung),growth (NCI-H226 lung),growth (HOP-62 NSCLC),growth (NCI-H460 lung),growth (HOP-92 NSCLC),growth (NCI-H522 lung),growth (A549/ATCC NSCLC),growth (786-0 renal),growth (COLO 205 colon)
CCOC(=O)C(O)C(O)(c1ccccc1)c1ccccc1 (stereo unspecified),102%,90.2%,97%,110%,113%,92.8%,95.6%,102%,–
COc1cc2oc(-c3cccc(C(=O)Nc4ccc(C#N)cc4)c3)cc(=O)c2c(O)c1OC,38.2%,21.2%,-31.8% (active),18.9%,79.2%,61.2%,37.4%,70.4%,39.9%
Cc1cc(=O)c2cc3nc(-c4cccnc4)oc3c(Br)c2o1,90%,116%,101%,104%,92%,62.9%,97.2%,96.8%,–
CCN1CCN(c2ccc(Nc3cc(-c4cccnc4Nc4c(Cl)c(OC)cc(OC)c4Cl)ncn3)cc2)CC1,63.8%,47%,40.6%,–,54.5%,75.9%,39.9%,89.2%,–
Cc1ccc(-n2nnc(C3=NCCc4c3[nH]c3ccc(Cl)cc43)c2C)cc1,80.6%,76.2%,72.2%,72.5%,76.4%,30.9%,41.3%,78.2%,–
CCCCCCCC/C=C\CCCCCCCC(=O)Oc1cccc2cccnc12,105%,97%,96.4%,96.1%,236%,71%,101%,105%,–
Cc1c(C(=O)O)nnn1-c1nccs1,94.5%,95.9%,84.1%,98.5%,82.4%,77.9%,79.2%,97.1%,107%
CCCN1CCN(c2ccc3nc(-c4ccc5nc(-c6cc(OC)c(OC)c(OC)c6)[nH]c5c4)[nH]c3c2)CC1,80.1%,81.7%,84.3%,93.2%,70.5%,41.1%,106%,77.3%,–
CCn1c(Sc2nnc(NC(=O)CCN3CCCC3)s2)nc2c1c(=O)n(C)c(=O)n2C,106%,103%,103%,112%,107%,86.8%,99.3%,106%,–
CCn1c(Sc2nnc(NC(=O)CSC(=S)N3CCCCC3)s2)nc2c1c(=O)n(C)c(=O)n2C,91.3%,86.6%,87.1%,101%,81.1%,38.1%,78.1%,92.4%,–
COc1ccc(/C(C)=C(\c2ccc(Cl)cc2)c2ccc(OCCN3CCCCC3)cc2)cc1F,48.1%,77%,16.8%,7.34% (active),59.6%,65.5%,53%,2.47% (active),5.95% (active)
CCCCCCN(CCCCCC)CC(O)c1cccc2ccc(Cl)cc12 (stereo unspecified),38.8%,85.6%,31.8%,44%,3.01% (active),38.1%,67.2%,53.2%,–
CS(=O)(=O)c1ccc(N/N=C/c2c(-c3ccc(S(C)(=O)=O)cc3)[nH]c3ccc(F)cc23)cc1,41.6%,67.2%,28.1%,–,16.3%,27.6%,44.7%,15.9%,–
CC(=O)NCC(=O)Nc1ccc(-c2nnc3ccccn23)nc1.CC(=O)NCC(=O)Nc1ccc(-c2nnc3ccccn23)nc1.[Pt+2],99.4%,110%,101%,99.6%,119%,83.6%,85%,107%,111%
COc1ccc(-c2cc(-c3cc(OC)ccc3OC)[nH]c(=O)c2C#N)cc1,64.3%,69.5%,48.1%,32.4%,55.3%,16.7%,46.3%,63.5%,–
CCOC(=O)C1C(=O)C=C(c2cnccn2)CC1c1ccc(OC)c(OC)c1 (stereo unspecified),95.6%,96.1%,88.3%,114%,58.2%,73.3%,86.6%,83.7%,–

SMILES,growth (NCI-H23 lung),growth (NCI-H226 lung),growth (HOP-62 NSCLC),growth (NCI-H460 lung),growth (HOP-92 NSCLC),growth (NCI-H522 lung),growth (A549/ATCC NSCLC),growth (786-0 renal),growth (COLO 205 colon)
COC1(CC[C@@H](C)COC2OC(CO)C(O)C(O)C2O)O[C@H]2C[C@H]3[C@@H]4CC=C5C[C@@H](OC6OC(CO)C(OC7OC(C)C(O)C(O)C7O)C(O)C6OC6OC(C)C(O)C(O)C6O)CC[C@]5(C)[C@H]4CC[C@]3(C)[C@H]2[C@@H]1C (stereo partly specified),-63% (active),-57.2% (active),-83% (active),-90.2% (active),-62% (active),-60.9% (active),-64.7% (active),-94.3% (active),–
COc1ccc(C2CC(c3ccc4ccccc4c3)=NN2c2nc(O)c(C3=c4cc(Cl)ccc4=NC3=O)s2)cc1 (stereo unspecified),-40.9% (active),-73.2% (active),-53.8% (active),-20% (active),-57.2% (active),-82% (active),-56% (active),-80.5% (active),-79.4% (active)
Cc1cc(N(CCCNc2ccnc3cc(Cl)ccc23)Cc2ccccn2)nc(N2CCOCC2)n1,90.4%,90.9%,85.2%,99.7%,66.6%,74.7%,–,86%,–
CN(C)c1ccc2cc(-c3ccccc3F)c(N)nc2c1,21.4%,59.3%,37.4%,15.9%,32.3%,-1.23% (active),22.1%,34%,–
Nc1c(C(=O)Nc2ccccc2)sc2nc3c(cc12)CCCCCC3,22.5%,27%,15.5%,4.61% (active),76.5%,-11.6% (active),15%,10.4%,-17% (active)
O=C(/C=C/C12c3ccccc3C(c3ccccc31)C1C(=O)NC(=O)C12)c1ccc(Cl)cc1 (stereo unspecified),-2% (active),-22.3% (active),6.96% (active),-43.7% (active),-15.2% (active),11.4%,15.4%,-9.5% (active),–
COc1cc2c(=O)n(CCCn3ccnc3)c3c4cc5c(cc4ccc3c2cc1OC)OCO5,5.18% (active),-42.5% (active),10.5%,-9.42% (active),-5.78% (active),5.91% (active),22%,-57.3% (active),–
C=C(C)[C@@H]1CC[C@]2(CN)CC[C@]3(C)[C@H](CC[C@@H]4[C@@]5(C)CCC(N)[C@@](C)(CO)[C@@H]5CC[C@]43C)[C@@H]12 (stereo partly specified),53%,89.6%,-89.2% (active),-75.7% (active),51.7%,-77.5% (active),-82.3% (active),-92.9% (active),–
COc1c(C)cnc(CSc2nc(-c3ccc(C)cc3)cn2-c2ccc(Cl)cc2)c1C,97%,102%,89.5%,101%,103%,55.9%,88.6%,95.3%,96%
O=C1Nc2ccccc2/C1=N/N=C/c1ccc(OC2OC(CO)C(O)C(O)C2O)cc1 (stereo unspecified),102%,104%,103%,111%,111%,95%,102%,109%,–
C=C1c2c(C)nn(-c3ccc(S(N)(=O)=O)cc3)c2N(C)C23CC1C1(C)c4c(C)nn(-c5ccc(S(N)(=O)=O)cc5)c4N(C)C(C)(CC12)C3 (stereo unspecified),51.4%,40.7%,48.2%,12.4%,50.1%,44%,17.6%,41.9%,–
NC(N)=N/N=C(/c1ccccc1)c1ccccc1F,34.4%,14.4%,17.5%,13.2%,57.8%,4.97% (active),28.4%,-26.2% (active),–
COc1ccc(-n2sc(=O)n(Cc3ccc(COC(=O)C(C)c4ccc(CC(C)C)cc4)cc3)c2=O)cc1 (stereo unspecified),78.1%,68.2%,66.8%,–,19.2%,-32.9% (active),80.8%,57.3%,-10.9% (active)
Cc1ccc(S(=O)(=O)N(CC[C@@H]2C[C@H]2c2cc3ccccc3o2)C(=O)NC2CCCCC2)cc1,78.2%,87.3%,93.1%,104%,110%,86%,–,95.4%,–
CCCCCCNCc1cc(C(C)(C)C)cc(CNCCCCCC)c1O,-8.06% (active),-60.5% (active),-90.1% (active),-76.3% (active),-36.3% (active),-66% (active),-85.4% (active),-90.5% (active),–
